# From PubChem BioAssay (NCATS)
# Inconclusive results are not listed. The source made the active and inactive calls. Calls come from the whole dose curve; as a rule, active = well fitted curve in the direction sought with a large enough effect; inconclusive = small, poorly fitted or top-dose-only effect, or another doubt; inactive = no such curve, though single readings can be large or run the other way.
# Biological target: Protein phosphatase 1D (Homo sapiens) (UniProt O15297)
# Assay: Rhodamine-PBP qHTS Assay for Modulators of WT P53-Induced Phosphatase 1 (WIP1) (AID 1347425); note: % of control where 0% means no effect
# Settings: recombinant WIP1, Rhodamine-PBP phosphate fluorescence, real-time; series mostly up to 57.5 µM; activity change, negative = inhibition: at the top concentration
# Description: Assay Provider (PI): Nathan Coussens Ph.D.
# National Center for Advancing Translational Sciences (NCATS), Rockville, MD
# National Institute of Health (NIH), Bethesda, Maryland
# WT P53-Induced Phosphatase 1 (WIP1) is a member of the magnesium-dependent serine/threonine protein phosphatase (PPM) family and is induced by P53 in response to DNA damage. In several human cancers, the WIP1 protein is overexpressed, which is generally associated with a worse prognosis. Although WIP1 is an attractive therapeutic target, no potent, selective, and bioactive small-molecule modulator with favorable pharmacokinetics has been reported. Phosphatase enzymes are among the most challenging targets for small molecules because of the difficulty of achieving both modulator selectivity and bioavailability. Another major obstacle has been the availability of robust and physiologically relevant phosphatase assays that are suitable for high-throughput screening.
# Here, we describe two orthogonal biochemical WIP1 activity assays that utilize phosphopeptides from native WIP1 substrates. We optimized a RapidFire MS assay to quantify the enzymatically dephosphorylated peptide reaction product in a 384-well format. Additionally, a redshifted Rhodamine-PBP fluorescence assay was optimized in a 1,536-well format to enable real-time WIP1 activity measurements through the detection of the orthogonal reaction product, Pi. We validated these two optimized assays by quantitative high-throughput screening against the National Center for Advancing Translational Sciences (NCATS) Pharmaceutical Collection and used secondary assays to confirm and evaluate inhibitors identified in the primary screen.
# SEQUENCE No. (e.g., 1, 2, 3, etc.); […] (e.g., Cells, Incubation, Reagent, etc.); VALUE; DESCRIPTION
# 1; Reagent; 3 uL; WIP1 (6.7 nM), Rh-PBP (13.3 uM), columns 1-48
# 3; Library Compounds; 23 nL; NCATS Pharmaceutical Collection, column 5-48
# 4; Control Compounds; DMSO in column 2, GSK2830371 (57.5 uM, final) in 3-fold serial dilutions in column 3, GSK2830371 (1.15 uM, final) in column 4
# 5; Time; 1 hr; incubation
# 6; Detection; fluorescence (f0); ViewLux, excitation filter = 525 nm, emission filter = 598 nm
# 7; Reagent; 1 uL; VEPP-pS-QETFS (40 uM), columns 2-48
# 8; Detection; fluorescence (f1); ViewLux, excitation filter = 525 nm, emission filter = 598 nm
# NOTES (numbers refer to sequence above)
# 1 & 2; Black medium binding Greiner 1536-well plates (# 789176-F); assay buffer: 50 mM Tris-HCl pH 7.5, 30 mM MgCl2, 1mM TCEP, 0.1 mM EGTA, 75 ug/mL BSA; dispensed with a BioRaptr liquid handler (Beckman Coulter).
# 3 & 4; Kalypsys pintool (equipped with 1536 pinhead, Wako USA) transfer. Tip wash sequence: DMSO, methanol, 3 sec vacuum dry.
# 5; Room temperature incubation.
# 7; VEPPL-pS-QETFS in assay buffer dispensed with a BioRaptr; final reaction conditions: 5 nM WIP1, 10 uM VEPPL-pS-QETFS, 10 uM Rh-PBP, 50 mM Tris-HCl pH 7.5, 30 mM MgCl2, 1 mM TCEP, 0.1 mM EGTA, 75 ug/mL BSA.
# 8; Measurement taken at 1 min intervals for 11 min. Delta readout = f1 - f0.
# Protein phosphatase 1D (Homo sapiens), sequence (O15297 whole entry, looked up): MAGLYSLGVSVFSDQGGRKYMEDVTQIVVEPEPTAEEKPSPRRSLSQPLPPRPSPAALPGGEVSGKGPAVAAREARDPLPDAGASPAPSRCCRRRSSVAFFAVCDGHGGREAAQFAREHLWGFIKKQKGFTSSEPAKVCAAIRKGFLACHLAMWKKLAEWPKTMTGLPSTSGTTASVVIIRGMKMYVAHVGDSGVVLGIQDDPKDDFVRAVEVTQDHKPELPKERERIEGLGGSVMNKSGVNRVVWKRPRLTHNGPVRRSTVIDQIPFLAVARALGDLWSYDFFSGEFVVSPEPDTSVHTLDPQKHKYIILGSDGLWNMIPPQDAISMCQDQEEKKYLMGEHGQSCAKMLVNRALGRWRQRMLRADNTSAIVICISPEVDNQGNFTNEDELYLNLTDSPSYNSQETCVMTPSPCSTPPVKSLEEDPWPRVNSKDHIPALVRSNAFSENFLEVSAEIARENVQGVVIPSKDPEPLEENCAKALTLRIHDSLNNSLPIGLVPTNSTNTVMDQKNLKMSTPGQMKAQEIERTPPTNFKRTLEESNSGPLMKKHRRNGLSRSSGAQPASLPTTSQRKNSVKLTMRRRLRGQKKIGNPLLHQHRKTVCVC
row,SMILES,"activity change, negative = inhibition"
1,NC(=O)CS(=O)C(c1ccccc1)c1ccccc1 (stereo not given),1.4% (inactive)
2,CCN[C@H](C)Cc1cccc(C(F)(F)F)c1,10% [at 116 µM] (inactive)
3,COC(=O)[C@@H](N)CCCN/C(N)=N/[N+](=O)[O-],13.6% (inactive)
4,Nc1ccccc1,2.05% (inactive)
5,C[C@]12CC[C@@H]3c4ccc(OC(=O)N(CCCl)CCCl)cc4CC[C@H]3[C@@H]1CC[C@@H]2O,-4.2% (inactive)
6,COc1ccc2c3c1O[C@H]1[C@H](O)CC[C@H]4[C@@H](C2)N(C)CC[C@@]341,4.85% [at 116 µM] (inactive)
7,COc1cc(CCN)cc(OC)c1OC,5.92% [at 151 µM] (inactive)
8,ClCCN1CCCC1,14.8% (inactive)
9,CN1C(=O)COc2c(C(=O)NC3CN4CCC3CC4)cc(Cl)cc21 (stereo not given),7.88% (inactive)
10,CCCN(CCC)C(=O)Cc1c(-c2ccc(Cl)cc2)nc2ccc(Cl)cn12,17.6% (inactive)
11,CCC(CC)(CNC(=O)CCCO)c1cccc(OC)c1,3.79% (inactive)
12,Nc1nc(N)nc(NC2CC2)n1,-21% (inactive)
13,CN1CC[C@]23c4c5ccc(O)c4O[C@H]2[C@@H](O)CC[C@H]3[C@H]1C5,-9.8% [at 116 µM] (inactive)
14,CCC1(c2ccccc2)C(=O)N(COC)C(=O)N(COC)C1=O,12.2% (inactive)
15,c1ccc(N2CCNCC2)cc1,10.4% (inactive)
16,CC(Cc1ccccc1)NCCn1cnc2c1c(=O)n(C)c(=O)n2C (stereo not given),8.36% [at 116 µM] (inactive)
17,NCCc1ccc(O)cc1,4.92% (inactive)
18,CCC(C)(C)c1ccc(O)cc1,-18.8% (inactive)
19,Cc1ncsc1CCCl,-2.4% (inactive)
20,CC(C)c1cccc(C(C)C)c1O,-6.93% (inactive)

row,SMILES,"activity change, negative = inhibition"
1,CCCCCCC(=O)CCCCCC/C=C/C[C@@H](O)[C@H](O)[C@@](N)(CO)C(=O)O,15.1% [at 23.8 µM] (inactive)
2,C=CCC1(C(C)CC)C(=O)NC(=O)NC1=O (stereo not given),0.323% (inactive)
3,COc1cc(CC(C)N)cc(OC)c1OC (stereo not given),-33% [at 116 µM] (inactive)
4,Nc1ccccc1C(=O)O,10.2% (inactive)
5,CNC(C)(C)Cc1ccccc1,14.7% (inactive)
6,NC1=NC(=O)C(c2ccccc2)O1 (stereo not given),4.34% (inactive)
7,C[C@H](N)C(=O)c1ccccc1,-0.323% [at 151 µM] (inactive)
8,CC(C)(C)NCC(O)c1cc(Cl)c(N)c(C(F)(F)F)c1 (stereo not given),-8.51% (inactive)
9,COc1c2c(cc3c1OCO3)CCN(C)C2,-1.54% (inactive)
10,CC(=O)C1CCOC1=O (stereo not given),-4.71% (inactive)
11,CC(C)c1c(CN(C)C(C)Cc2ccccc2)n(C)n(-c2ccccc2)c1=O (stereo not given),8.81% (inactive)
12,CCc1cc2c(s1)-n1c(C)nnc1CN=C2c1ccccc1Cl,7.5% (inactive)
13,CCC(C)C(C)(COC(N)=O)COC(N)=O (stereo not given),17.8% (inactive)
14,O=C(O)CCCc1ccc(N(CCCl)CCCl)cc1,-11.4% (inactive)
15,O=P1(N(CCCl)CCCl)NCCCO1 (stereo not given),-2.19% (inactive)
16,COC1CC(=C(c2cccs2)c2cccs2)C[N+](C)(C)C1 (stereo not given),22.9% (inactive)
17,c1ccc(CN2CCNCC2)cc1,-14.2% [at 278 µM] (inactive)
18,COc1cccc([C@@]2(O)CCCC[C@@H]2CN(C)C)c1,-2.16% (inactive)
19,COc1cc(OC)c(OC)cc1C=O,17.5% [at 116 µM] (inactive)
20,CCN(CCO)CCn1c(Cc2ccccc2)nc2c1c(=O)n(C)c(=O)n2C,10.8% (inactive)
